An excerpt weighted towards active compounds, which were near 21% of everything screened.
CHX counter = counter-screen for Shiga toxin inhibitors: cycloheximide protein synthesis inhibition; cell reporter, cycloheximide protein synthesis inhibition counterscreen; max response, %; actives 12% (n = 300,000); in the data active means max response mostly above about 13%, no sharp cut-off; inactive means mostly below about 14%; further: read at 38.3 µM for the half of the compounds with a filed dose; 0% is about no effect
Pf growth 48h = P. falciparum growth inhibition at 48 hours (one generation); P. falciparum luciferase growth in erythrocytes, 48 h; Potency, µM (top dose mostly 28.7 µM), for the others: top-dose activity change, negative = inhibition, usual class: inhibitors; actives 5.9% (n = 310,000); AID 504832; further: potency means the concentration at half of the fitted maximal effect; on the % scale 0 is the no-effect control and ±100 the full control effect
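A one-generation exposure of luciferase-tagged malaria parasites in RPMI 1640/Albumax erythrocyte culture, 37 C and 5% CO2. Inhibition is inferred from decreased luminescence after adding detection reagent.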
FBPA Giardia inh = blocks Giardia fructose-bisphosphate aldolase activity; A8B2U2; purified Giardia FBPA; Potency, µM (titrated, usually from 59.6 µM), for the others: at the highest dose activity, negative = inhibition, actives largely listed as inhibitors; actives 0.71% (n = 290,000); further: potency means the concentration at half of the fitted maximal effect; on the % scale 0 is the no-effect control and ±100 the full control effect; nearly all actives have a fitted effect of over 55% in size
Target sequence (A8B2U2 whole entry, looked up): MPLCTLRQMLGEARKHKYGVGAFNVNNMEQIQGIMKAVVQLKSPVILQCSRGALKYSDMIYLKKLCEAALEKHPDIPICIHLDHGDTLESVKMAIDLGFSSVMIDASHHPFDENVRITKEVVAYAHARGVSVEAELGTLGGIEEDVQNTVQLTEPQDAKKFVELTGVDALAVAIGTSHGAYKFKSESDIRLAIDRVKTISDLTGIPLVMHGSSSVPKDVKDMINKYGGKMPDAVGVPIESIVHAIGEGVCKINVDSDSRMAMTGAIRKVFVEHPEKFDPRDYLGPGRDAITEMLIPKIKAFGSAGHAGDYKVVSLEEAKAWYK
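40 nM FBPA preincubated 10 min at RT with compound (up to 57.5 uM final), then substrate plus GAPDH/TPI/NAD/arsenate coupling and diaphorase/resazurin added. Fluorescence read after 20 min at RT, 525/598 nm.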
Pf growth 96h = inhibits malaria parasite growth, 96 h; actives 6.9% (n = 320,000); Potency, µM (top dose mostly 28.7 µM), for the others: top-dose activity change, negative = inhibition, hits mostly inhibitors; AID 504834; P. falciparum luciferase reporter growth, 96 h; further: potency means the concentration at half of the fitted maximal effect; on the % scale 0 is the no-effect control and ±100 the full control effect
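Luminescence readout: decreased luciferase signal marks inhibited growth of reporter-expressing P. falciparum in infected red cells (2% hematocrit, 0.05% parasitemia final), exposed to compound two generations (96 h, 37 C, 5% CO2).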
NS1 function inh = influenza NS1 inhibition | Potency, µM (doses to about 46.1 µM), for the others: at the top dose activity, positive = more growth | actives 0.4% (n = 270,000); calls by dose curve; further: potency means the concentration at half of the fitted maximal effect; actives are rising curves; nearly all actives have a fitted effect of over 50% in size
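Recovery from NS1-induced slow growth read by OD600 in budding yeast switched to galactose assay medium (pH 6.0, -URA) at 1:100 dilution. Compound 23 nl per well; the matching strain lacking NS1 serves as control.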
Shiga toxin inh = inhibitors of Shiga toxin in Vero cells; AID 2315; inhibition, % at 38.7 µM; Vero cells, Shiga toxin protein synthesis inhibition reporter; actives 9.2% (n = 290,000); in the data active means inhibition mostly above about 28%, no sharp cut-off; inactive means mostly below about 43%; further: 0% is about no effect
An asterisk follows results filed as active; ? = inconclusive; · = no result shown; [ ] = remark or other dose. Unless noted, the call rests on the fitted dose curve; in most records, active means well fitted curve in the direction sought with a large enough effect; inconclusive means small, poorly fitted or top-dose-only effect, or another doubt; inactive means no such curve, though single readings can be large; an effect the other way counts as inactive or inconclusive.

SMILES	CHX counter	Pf growth 48h	FBPA Giardia inh	Pf growth 96h	NS1 function inh	Shiga toxin inh
COC1=CC(C)C2CC3OC(=O)CC4C(C)=C(OC)C(=O)C([C@]2(C)C1=O)[C@]34C (stereo not given in full)	·	·	1%	·	·	·
CCNCC(=O)N1c2ccccc2CCc2ccc(NC(=O)OC(C)C)cc21	-1	12µM*	-13%	-33%	19%	·
CCCCS/C(=C(/C#N)C(N)=O)c1cc2c([nH]1)CCCC2	7	2.9µM*	-28%	·	-84%	-15
Cc1ccc(-c2cc(N)n(-c3ccccc3)n2)cc1	66*	101%	0%	138%	?	80*
COc1ccc(CNC(=O)c2cccs2)cc1	4	-5%	6%	·	-16%	23
COc1ccc(COC(=O)C2CCN(S(=O)(=O)c3ccc(C)cc3)CC2)cc1	·	-16%	·	0%	·	·
CC(C)NC[C@@H](O)COc1cccc2[nH]ccc12	·	·	-1%	·	·	·
Cc1ccc(N2C(=O)C3C4C=CC(CNC(=S)Nc5ccc(Cl)cc5)(O4)C3C2=O)cc1 (stereo not given)	9.6*	-13%	0%	?	-43%	-2
O=C(Nc1ccc(Br)c(C(F)(F)F)c1)c1ccc(C(F)(F)F)cc1	36*	?	-13%	?	-76%	78*
CC(=O)N1CCN(C(=O)c2ccccc2NS(=O)(=O)c2ccc(F)cc2)CC1	·	-22%	·	-28%	·	·
CCOC(=O)C1=C(C)N=c2s/c(=C\c3cccc(OCC(=O)O)c3)c(=O)n2C1c1ccccc1OC (stereo not given)	-2	?	9%	?	2%	-6
CC(C)(C)C(=O)Nc1nnc(SCC(=O)NC2CC2)s1	-4	10%	-1%	11%	23%	-2
COC(=O)Nc1sc2c(c1C(N)=O)CCCCCC2	-3	8%	-2%	·	-106%	-3
Cc1ccnc(NC(=O)CNC(=O)Cc2cccc3ccccc23)c1	·	98%	·	176%	·	·
O=[N+]([O-])c1cccc(NC(=S)N2CCCC2)c1	2	7%	·	?	5%	-5
O=S(=O)(/C=C/c1ccccc1)N1CCN(c2nc(-c3ccccc3)nc3ccccc23)CC1	5	?	0%	12µM*	·	-8
O=C(CN1CCN(CC(=O)Nc2ccccc2Cl)CC1)NCC1(N2CCOCC2)CCCCC1	·	10µM*	·	?	·	·
CCCCn1c(-c2ccc(C(C)(C)C)cc2)nc2cc3[nH]c(=O)c(C(C)C)nc3cc21	-2	?	-14%	4.7µM*	30%	-5
CC(C)Oc1ccc(C(=O)Nc2c3c(nn2C(C)(C)C)CS(=O)(=O)C3)cc1	8	7%	-1%	16%	1%	-5
Cc1ccc2c(c1)COc1c3ccc(C(=O)N[C@@H](C)CO)cc3nn1-2	42*	218%	-2%	21%	-2%	53*
Cc1c(C)n(C)c2ccc(C(=O)NCCN3CCOCC3)cc12	0	8%	2%	1%	-2%	1
CCCn1c(-c2cccnc2Cl)nc2cc(Cl)c(Cl)cc21	0	?	-2%	?	-27%	-3
Cc1nc2ccc(NC(=O)c3ccc(N4C(=O)CCC4=O)cc3)cc2s1	-1	26%	2%	-25%	·	1
O=C(OCc1nc2ccccc2c(=O)[nH]1)c1cccs1	19*	·	-7%	6%	-51%	44
COc1ccccc1/C=C/C(=O)Oc1cccc2cccnc12	-1	-19%	-7%	-19%	-35%	-8
SMILES	CHX counter	Pf growth 48h	FBPA Giardia inh	Pf growth 96h	NS1 function inh	Shiga toxin inh
c1ccc(-c2nc(-c3ccccc3)c(Nc3ccc4ccccc4c3)o2)cc1	·	·	5%	·	·	·
COc1cc(NC(=O)CCc2nnc3ccc(N4CCN(c5cccc(OC)c5)CC4)nn23)cc(OC)c1	2	2%	·	3.3µM*	21%	-6
CC(C)NCC(O)COc1cccc2ccccc12 (stereo not given)	-1	10µM*	-8%	?	-9%	-12
Cc1ccc(NC(=O)c2ncn[nH]2)cc1	19*	51%	-9%	-24%	-2%	40
COc1cc(C)nc(Oc2ccc(=O)[nH]n2)n1	22*	0%	3%	80%	-4%	42
CC1CC2C3CCC4=CC(=O)C=C[C@@]4(C)[C@]3(F)C(O)C[C@]2(C)[C@]1(O)C(=O)COP(=O)(O)O (stereo not given in full)	·	·	-1%	·	·	·
CC(=O)N(CN1C(=O)CCC1=O)c1ccc(Cl)c(Cl)c1	-3	8%	-5%	?	·	-11
O=C(NCc1ccc2c(c1)OCO2)c1ccccc1	6	13%	4%	22%	·	-2
O=C1CSC(=Nc2cccc([N+](=O)[O-])c2)N1	-2	-18%	-3%	1.7µM*	-6%	-21
CC(=O)c1ccc(NC(=O)CCc2nnc3ccc(N4CCC5(CC4)OCCO5)nn23)cc1	47*	9%	-11%	-14%	2%	82*
COc1ccc2cc(Br)ccc2c1CC(=O)NC1CC(C)(C)NC(C)(C)C1	2	·	-1%	8.3µM*	-8%	-16
Cc1ccc(NC(=O)C2CCN(S(=O)(=O)c3ccc4c(c3)OCCO4)CC2)c(O)c1	·	?	·	12µM*	·	·
CSCc1ccc(C(=O)Nc2cccc(C)c2C)cc1	49*	109%	-2%	120%	14%	21
COC(=O)c1[nH]c2ccc(Br)cc2c1NC(=O)CN1CCCc2ccccc21	1	?	-9%	10µM*	29%	14
CCN1CCN(c2ccc(S(=O)(=O)N3CCCCC3)cc2NC(=O)COc2ccccc2)CC1	·	12µM*	·	?	·	·
CCOc1ccc2nc(N3CCCC(C(=O)NCCCN4CCOCC4)C3)sc2c1 (stereo not given)	28*	29%	-3%	?	2%	58*
COCCn1c(=NC(=O)CCS(=O)(=O)c2ccccc2)sc2cc(F)ccc21	9	-13%	·	?	2%	12
CC1(C)CC(=O)C(C=NCCc2ccc(O)cc2)=C(O)C1	-5	-14%	2%	5.2µM*	13%	9
Cc1cccc(C(=O)O/N=C2\CCCc3ccccc32)c1	24*	23%	0%	67%	-26%	41*
CC1(C)NC(=O)N(CCOCCOc2cccc(Oc3ccccc3)c2)C1=O	8	0%	4%	·	-14%	-26
Cc1cc(SCC(=O)OC(C)C(=O)N(C)c2ccccc2)nc2ccccc12 (stereo not given)	·	?	·	-4%	·	·
C=CCSc1n[nH]c(-c2ccccc2)n1	30*	·	-23%	47%	-12%	51*
COCC(=O)N1CCC[C@@]2(CCN(c3ccncc3)C2)C1	·	·	1%	·	·	·

Source: PubChem
